The list shows a part of the results. No count for the full screen is at hand.
Target: furin, P09958
Assay: furin cleavage Z-score vs untreated control; higher = more cleavage, active = 3.5 or more, inactive = 1 or less, 8 variable residues between constant flanks
How it was run: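 Furin-free reactions served as the baseline for the cleavage Z-score, which is the log read count lowess-adjusted and scaled by median absolute deviation. Counts came from released DNA, adapter-tagged by PCR and sequenced. Purified furin had cut 8-mer peptides fused to a cDNA oligonucleotide on magnetic beads during 7.5, 15 or 30 min at 1:10 enzyme:substrate.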
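Also: purified furin at 1:10 enzyme:substrate in 50 mM HEPES pH 7.5.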

furin, P09958, sequence (P09958 whole entry): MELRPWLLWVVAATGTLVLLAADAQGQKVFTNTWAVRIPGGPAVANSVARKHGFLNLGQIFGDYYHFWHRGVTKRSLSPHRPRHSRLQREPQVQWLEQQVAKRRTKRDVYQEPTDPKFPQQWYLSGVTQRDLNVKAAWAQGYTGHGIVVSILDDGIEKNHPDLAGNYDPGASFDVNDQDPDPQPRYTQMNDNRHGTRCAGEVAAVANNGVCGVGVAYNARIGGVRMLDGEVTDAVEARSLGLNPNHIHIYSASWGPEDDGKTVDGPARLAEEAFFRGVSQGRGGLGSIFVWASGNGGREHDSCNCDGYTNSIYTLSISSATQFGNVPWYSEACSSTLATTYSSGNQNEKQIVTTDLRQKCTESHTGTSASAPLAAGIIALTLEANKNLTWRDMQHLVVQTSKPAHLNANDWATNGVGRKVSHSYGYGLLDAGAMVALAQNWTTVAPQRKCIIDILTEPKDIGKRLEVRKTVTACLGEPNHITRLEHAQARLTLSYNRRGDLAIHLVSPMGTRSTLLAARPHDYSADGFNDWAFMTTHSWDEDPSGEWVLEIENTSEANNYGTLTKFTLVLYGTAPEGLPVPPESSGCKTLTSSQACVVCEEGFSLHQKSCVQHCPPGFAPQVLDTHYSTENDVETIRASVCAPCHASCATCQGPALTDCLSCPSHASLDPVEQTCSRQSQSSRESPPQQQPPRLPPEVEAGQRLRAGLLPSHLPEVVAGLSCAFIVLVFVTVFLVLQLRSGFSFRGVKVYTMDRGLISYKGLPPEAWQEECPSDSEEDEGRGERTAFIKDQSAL

Row | Sequence | furin cleavage Z-score (7.5 min) | furin cleavage Z-score (15 min) | furin cleavage Z-score (30 min)
1 | CALVVLATATAGNASASA [HC832] | 1.79 | 1.59 | 0.476 (inactive)
2 | CAREECSQHLAGNASASA [HC1673] | 1.67 | 1.9 | 0.967 (inactive)
3 | CAEERREKREAGNASASA [FS-905] | 4.27 (active) | 4.96 (active) | 6.98 (active)
4 | CANDIREKREAGNASASA [FS-179] | 3.92 (active) | 4.37 (active) | 4.65 (active)
5 | CAWARRHKREAGNASASA [FS-1502] | 10.7 (active) | 9.83 (active) | 7.82 (active)
6 | CANKARLKKIAGNASASA [FS-694] | -0.0765 (inactive) | -1.98 (inactive) | -2.55 (inactive)
7 | CASTKCSAHLAGNASASA [HC2514] | -0.0801 (inactive) | 1.2 | 0.075 (inactive)
8 | CATCTTPCSGAGNASASA [HC1958] | -0.852 (inactive) | 0.00782 (inactive) | -0.733 (inactive)
9 | CAYNNRPWRPAGNASASA [FS-392] | -1.33 (inactive) | -0.755 (inactive) | -0.205 (inactive)
10 | CAHQNIVDVQAGNASASA [HC507] | -1.69 (inactive) | -1.38 (inactive) | 0.384 (inactive)
11 | CACRFRFGRQAGNASASA [FS-405] | 2.68 | 3.98 (active) | 2.63
12 | CARRGRFLNQAGNASASA [FS-3047] | -0.612 (inactive) | -0.298 (inactive) | 1.14
13 | CATVSRTGRQAGNASASA [FS-1660] | 0.744 (inactive) | 2.19 | 3.07
14 | CAHNNRVGRQAGNASASA [FS-596] | 3.21 | 3.29 | 4.86 (active)
15 | CATGDNTTTSAGNASASA [HC1341] | 0.632 (inactive) | 0.808 (inactive) | -0.0812 (inactive)
16 | CAEVMCHRPSAGNASASA [HC2346] | -0.818 (inactive) | -0.184 (inactive) | 0.158 (inactive)
17 | CADCMEECSQAGNASASA [HC1820] | -0.19 (inactive) | 0.0434 (inactive) | -0.219 (inactive)
18 | CAARVAIKSLAGNASASA [HC1495] | -0.648 (inactive) | -1.12 (inactive) | -0.674 (inactive)
19 | CACTRGVAKAAGNASASA [HC753] | -1.87 (inactive) | -0.584 (inactive) | -0.853 (inactive)
20 | CATTPCVGSWAGNASASA [HC63] | 1.12 | 0.786 (inactive) | 1.12
21 | CALVALGINAAGNASASA [HC864] | 1.29 | -0.504 (inactive) | -2.31 (inactive)

Row | Sequence | furin cleavage Z-score (7.5 min) | furin cleavage Z-score (15 min) | furin cleavage Z-score (30 min)
22 | CAWVAAQLAAAGNASASA [HC1068] | 0.334 (inactive) | 0.0281 (inactive) | 0.213 (inactive)
23 | CAWGPISYANAGNASASA [HC395] | -0.888 (inactive) | 0.0541 (inactive) | -0.197 (inactive)
24 | CARDGRDGRKAGNASASA [FS-1999] | 1.36 | -0.614 (inactive) | -0.387 (inactive)
25 | CARSRRDFGLAGNASASA [FS-2310] | 2.52 | 5.69 (active) | 4.78 (active)
26 | CARSRRDGRKAGNASASA [FS-3172] | 6.47 (active) | 7.48 (active) | 6.61 (active)
27 | CARSRRNDEEAGNASASA [FS-2608] | 0.562 (inactive) | 2.36 | 0.814 (inactive)
28 | CARSRKAKEEAGNASASA [FS-2186] | 0.169 (inactive) | -0.905 (inactive) | -0.373 (inactive)
29 | CARWGRGFGLAGNASASA [FS-3129] | 1.38 | -3.28 (inactive) | 1.13
30 | CARSRKRVSEAGNASASA [FS-2460] | 0.0687 (inactive) | 0.727 (inactive) | 0.464 (inactive)
31 | CARSRRDREEAGNASASA [FS-3236] | 4.34 (active) | 4.09 (active) | 4.68 (active)
32 | CARIMRDSGLAGNASASA [FS-2150] | -1.41 (inactive) | 0.545 (inactive) | 0.804 (inactive)
33 | CARSRRGVSEAGNASASA [FS-2461] | 8.54 (active) | 8.94 (active) | 5.25 (active)
34 | CAMVPCHRPSAGNASASA [HC2306] | 1.55 | 0.971 (inactive) | 1.19
35 | CAVVCSSMSYAGNASASA [HC95] | -0.171 (inactive) | 0.902 (inactive) | 0.436 (inactive)
36 | CAPGDPDLSDAGNASASA [HC1358] | -0.316 (inactive) | -0.713 (inactive) | -1.52 (inactive)
37 | CARQKRQLWDAGNASASA [FS-2291] | 5.3 (active) | 8.17 (active) | 8.7 (active)
38 | CARQKRQNKEAGNASASA [FS-2756] | 1.89 | 0.961 (inactive) | 3.45
39 | CARQKRAWITAGNASASA [FS-3202] | 2.68 | 3.79 (active) | 6.77 (active)
40 | CARQKRAVATAGNASASA [FS-2360] | 9.36 (active) | 11.9 (active) | 7.99 (active)
41 | CACGSGPWITAGNASASA [HC459] | -1.7 (inactive) | -2.37 (inactive) | -1.44 (inactive)
42 | CALWMMLLISAGNASASA [HC528] | -0.863 (inactive) | -0.739 (inactive) | -0.913 (inactive)

— the supplement of paper PMC3545927
